# Experimental data from PubChem BioAssay (NCI).
# Where “and” joins values, the source holds several entries; their conditions need not be identical. Equal values may be shown once. This is part of a sample that, as a whole, favours compounds with a hit. Of some 83,000 tested, about 20% had one in any assay.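 Cell lines were cultured in 96-well plates, exposed to a single compound concentration, and assessed for percent growth 48 hours later.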 Calls of active or inactive are those of the source. How the source made its calls: active means growth percent below 10; inactive means the rest.
# Tested on: HL-60(TB) leukemia
# Experiment: NCI-60 one-dose screen, 48 h (100 = growth as untreated, 0 = no growth, -100 = all killed)
# Conditions: 10 µM unless noted
row,Compound,growth
1,Cc1ccc(NC(=O)NC(=O)CSc2nc3ccccc3nc2C)cc1,67.9% (inactive)
2,COc1cc2c(cc1OCCCCC(=O)Nc1ccc(-c3nc4ccccc4s3)cc1)N=C[C@@H]1CCCN1C2=O,-47.2% (active)
3,O=C1NC(=O)C2(CCc3ccccc32)N1 (stereo not given),93.7% (inactive) and 106% (inactive)
4,O=C(Nc1nc2cc(C(=O)N3CCN(C(c4ccccc4)c4ccccc4)CC3)ccc2o1)c1ccc(NC2CCCCC2)c([N+](=O)[O-])c1,82% (inactive)
5,COc1cc2c(c(OC)c1OC)-c1ccc(OC)c(=O)cc1[C@@H](NC(C)=O)CC2,-36% (active) and -38.2% (active)
6,CN(C)CCCC1(c2ccc(F)cc2)OCc2cc(-c3cccc4[nH]ccc34)ccc21 (stereo not given),31.6% (inactive)
7,COc1cc(C(=O)c2ccc3c(c2)OCO3)cc(OC)c1OC,1.04% (active) and 22.6% (inactive)
8,CN1CCN(Cc2ccc(NC(=O)c3nc4ccc5[nH]ncc5c4c4c3CCC4)cc2C(F)(F)F)CC1,-59.1% (active)
9,CCOc1ccc(C(=O)Cc2ccccc2)cc1,97.4% (inactive)
10,COC(=O)C1=C(C(=O)ONCCN(C)C)C2C=CC1(C(Cc1ccccc1)Nc1ccc(F)cc1)O2 (stereo not given),35.8% (inactive)
